KKLEB tox = reduces viability of KKLEB cystic fibrosis airway cells; AID 602141; activity change (cytotoxicity), % at 5 µM; KKLEB CF airway cells viability, ATPlite luminescence, overnight; active compounds read low; cells stimulated with P. aeruginosa culture filtrate; 360,000 tested, 0.36% active;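 active = corrected activity change at or below -50% at 5 µM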
iPSC survival up = enhancers of human iPSC single-cell survival; hiPSC single-cell survival, ATPlite luminescence; 100% = ROCK inhibitor wells, 0% = DMSO; 360,000 tested, 0.044% active; AID 602274; survival enhancement, % at 20 µM; in the data active = survival enhancement above about 18%;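 note: cells exposed to compounds for 16 hours before the ATP read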
C8 TRAIL sens = sensitizes caspase-8 expressing cells to TRAIL | NB7+C8 cells + TRAIL, ATPlite viability luminescence | inhibition (viability loss, TRAIL sensitization), % at 10 µM | 360,000 tested, 1% active;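 active = compounds causing at least 50% loss of cell viability in the single-dose screen, relative to plate controls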
PPC-1+TRAIL kill = PPC-1 cancer cell killing with TRAIL present; PPC-1 cells + TRAIL, ATPLite viability luminescence; cell killing (% activity), % at 4 µM or 5 µM; 220,000 tested, 0.41% active;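 active = cell killing above 50% in the first pass at 4 µM, then a duplicate retest at 5 µM averaging 50% or more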
HIF-2a block = HIF-2a inhibition | inhibition, % at 18.8 µM | 786-0 RCC cells HIF-2a reporter, luciferase luminescence, overnight | 360,000 tested, 0.72% active;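 active = inhibition of the luminescence signal of 40% or more relative to plate controls, in a single-dose primary screen at 18.75 µM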
CF NFkB block = inhibitors of cystic fibrosis induced NF-kB; KKLEB NF-kB-GFP reporter, PAF-induced, GFP fluorescence overnight; inhibition, % at 5 µM; 360,000 tested, 0.86% active; AID 588850;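 active = at least 50% inhibition at 5 µM, scaled per plate between neutral and stimulator controls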;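 note: PAF is a Pseudomonas aeruginosa culture filtrate used as stimulus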
Hits are given with their value; – = inactive; · = not tested or not shown. Compounds with a hit are over-represented: about 2.2% of the library has one in this group of screens.

SMILES	KKLEB tox	iPSC survival up	C8 TRAIL sens	PPC-1+TRAIL kill	HIF-2a block	CF NFkB block
Nc1ccccc1C(=O)NN=Cc1cccnc1	–	–	60	·	–	–
CCOc1ccc(-c2cn3ccccc3n2)cc1[N+](=O)[O-]	–	–	52	–	–	–
Cc1ccc(-c2csc3ncnc(SCC(=O)O)c23)cc1	–	–	–	–	–	–
O=C1c2cccc(NCCCNCCO)c2C(=O)c2cccc(NCCCNCCO)c21	–	–	57.0	·	48.0	–
Cc1ccc(C(=O)Nc2ncc(Cc3ccccc3)s2)o1	–	–	57	–	–	–
COc1cccc(C=Cc2nccc3ccccc23)c1OC	–	–	60.5	·	–	–
Oc1ccc(/C=N/Nc2nc(-c3cccnc3)nc3ccccc23)c(O)c1	–	–	55	–	–	–
O=C(NN1CC(=O)N(c2cc(Cl)cc(Cl)c2)CC1=O)c1cccs1	–	–	–	–	–	–
O=C(O)C=C(Br)Br	–	–	–	·	–	–
C=C1CC(Cn2cc(Br)c(=O)[nH]c2=O)(c2ccc(-c3ccccc3)cc2)OC1=O (centres undefined)	–	–	94	·	94	87
CCCC(=O)N(C1CC(C)C(C#N)(C#N)C1(C#N)C#N)N(C)C (centres undefined)	–	–	–	–	86	–
COc1ccc(/C=C/C(=O)NC(=S)Nc2ccccn2)cc1	–	–	51	·	–	–
O=C(CSc1nnc(-c2cccs2)n1C1CC1)NC1CCS(=O)(=O)C1 (centres undefined)	–	–	–	·	–	–
Cc1ccc(-n2c(C)cc(C3=NNC(=NC4CC4)SC3)c2C)cc1C	–	–	64	–	–	–
Cc1ccc(-n2[nH]c(=O)c3cccnc32)cc1	–	–	–	–	–	–
Cc1ccc(C(=O)N/C(=C\c2ccc(-c3ccccc3[N+](=O)[O-])o2)C(=O)NCCCN(C)C)cc1	–	–	49.3	·	–	–
Oc1ccc(-c2cnc(-c3ccc(O)cc3)nc2)cc1	–	–	80	·	–	–
CCN(c1ccc(OC)cc1)S(=O)(=O)N1CCCC(C(=O)NC(C)c2ccccc2)C1 (centres undefined)	–	–	–	·	–	–
COc1ccc(C(=O)Nc2cc(C)on2)cc1	–	–	57.2	–	–	–
Nc1[nH]c(N=NC(=O)c2ccccc2O)c2ccccc12	–	–	72	–	–	–
CCCn1nc(C(=O)NNC(=O)Cc2ccc(S(=O)(=O)N3CCOCC3)s2)c2ccccc2c1=O	–	–	–	·	–	–
CCC1(O)C(=O)OCc2c1cc1n(c2=O)Cc2cc3c(N)cccc3nc2-1 (centres undefined)	–	–	–	·	–	86
O=C(CN1CCN(CC(=O)Nc2ccccc2Cc2ccccc2)CC1)Nc1ccccc1Cl	–	–	–	·	–	–
CN(C(=O)c1ccco1)c1nnc(C23CC4CC(CC(C4)C2)C3)s1	–	–	–	–	–	–
Nc1ccc(-c2cnc3ccccc3n2)cc1	–	–	–	·	–	–
SMILES	KKLEB tox	iPSC survival up	C8 TRAIL sens	PPC-1+TRAIL kill	HIF-2a block	CF NFkB block
Cc1cccc(NC(=S)NNC(=O)c2ccc3c(c2)OCO3)c1	–	–	50	–	–	–
COc1cccc(/C=C2\SC(=S)N(CCCC(=O)N3CCCCC3CCO)C2=O)c1 (centres undefined)	–	–	–	·	69	–
COc1ccc(OC)c(S(=O)(=O)Nc2ccc(O)c3ccccc23)c1	–	–	–	–	–	63.7
O=C(Nc1ccccc1Cc1ccccc1)c1ccccc1NS(=O)(=O)c1ccc(Cl)s1	–	–	–	–	–	63
O=C(CSc1nc2ccccc2c(=O)[nH]1)Nc1ccc([N+](=O)[O-])cc1	–	–	61	·	–	–
Cc1n[nH]c(=O)c2c(NC(=O)CSc3ccccc3Cl)oc(C)c12	–	–	–	·	–	–
N#CC1(c2ccc(NC(=O)c3ccccc3)cc2)CCCC1	–	–	53.6	–	–	–
COc1ccccc1-c1cc(NC=O)c2ncc(-c3cccc(C(F)(F)F)c3)n2c1	–	–	–	·	–	–
O=C(O)c1cc(N=Nc2c(O)ccc3ccccc23)cc(C(=O)O)c1	–	–	–	–	–	–
O=C1C(=O)c2cccnc2-c2ncccc21	-83	–	96	·	90	90
CC(C)CCCCCCCCCCCCC(=O)NCC(=O)NC1C(C)OC(Nc2ncnc3nc[nH]c23)C(O)C1O (centres undefined)	–	–	–	·	79.0	83.0
CN(C)c1ccc(C(=O)/C=C/c2ccco2)cc1	–	–	54.4	–	–	–
O=C(Nc1cc(Cl)ccc1O)C1CCCO1 (centres undefined)	–	–	–	–	–	–
CC(C)c1ccc2oc3nc(N)c(C(=O)O)cc3c(=O)c2c1	·	·	·	83	·	·
CN(C)S(=O)(=O)c1cccc(NC(=O)c2cccc(S(=O)(=O)N3CCCCCC3)c2)c1	–	–	–	·	–	–
Nc1ccccc1SC1CC(=O)N(Cc2ccccc2)C1=O (centres undefined)	–	–	–	–	–	–
COc1cccc(C(=O)O/N=C(\N)c2ccccn2)c1	–	–	79	·	–	–
O=C(CCCN1C(=O)/C(=C/c2ccccc2Cl)SC1=S)N1CCOCC1	–	–	–	·	49	–
CC(C)(C)c1ccc(-c2nc3cc(N)ccc3o2)cc1	–	–	71.7	·	–	–
CC(C)c1cc(Cn2c3ccccc3c(=O)n2C(C)CBr)on1 (centres undefined)	–	–	–	·	–	–
Cc1cc(-c2nc(-c3ccncc3)no2)ccc1[N+](=O)[O-]	–	–	–	·	–	–
CC1(C)C[C@@H](O)[C@]2(C)CC[C@]3(C)C(=CCC4[C@@]5(C)CC[C@H](O)[C@](C)(CO)C5CC[C@]43C)[C@@H]2C1 (some centres undefined)	–	–	–	·	–	–
C=CCc1cccc2cc(C(=O)NNC(=O)CC#N)c(=O)oc12	–	–	–	–	–	–
COC(=O)CSCC(=O)Nc1nnc(-c2ccccc2C)s1	–	–	–	–	–	–
O=C(COc1ccccc1Cl)Nc1ccc(Cl)cn1	–	–	50	–	–	–
SMILES	KKLEB tox	iPSC survival up	C8 TRAIL sens	PPC-1+TRAIL kill	HIF-2a block	CF NFkB block
CCCC[n+]1ccn(C2=C([O-])c3ccccc3C(=O)/C2=N\S(=O)(=O)c2ccc(Br)cc2)c1	–	–	56	–	–	–
COc1ccc(/C=C2/SC(=S)N(CCC(=O)O)C2=O)cc1	–	–	–	–	85	–
Cc1ccc(NS(=O)(=O)c2cc(C(=O)NCCCN(C)C)ccc2Cl)cc1Cl	–	–	–	·	–	–
CC(C)NC(=O)CCCN1C(=O)c2ccccc2Sc2ncccc21	–	–	–	·	–	–
CC(=O)c1sc(NC(=O)CS(=O)(=O)c2ccc(F)cc2)nc1C	–	–	–	·	–	–
C=CCN1C(=O)/C(=C/c2ccc(OC(C)=O)c(OCC)c2[N+](=O)[O-])SC1=S	–	–	–	–	–	54.1
COc1ccc(Cn2cc(CN3CC(N4CCCCC4)CS3(=O)=O)nn2)cc1 (centres undefined)	·	–	–	·	–	·
O=C(CCCN1C(=O)/C(=C\c2ccccc2)SC1=S)N1CCOCC1	–	–	–	·	–	–
